Records with an inconclusive call do not appear. A call without a number means that no potency is given here. Active and inactive are the calls of the source. The call rests on the fitted dose curve; in most records, active means well fitted cell-killing curve with a large enough effect in the repeat runs; inconclusive means weak or mixed curves, or effect the other way; inactive means flat fitted curve, though single readings scatter.
Potency means the concentration at half of the fitted maximal effect.

A short description of this assay: cAMP Responsive Elements (CRE) small molecule antagonists, cell-based qHTS assay: qHTS cell viability counter screen (AID 2060913). Further: nearly all actives have a fitted effect of over 40% in size. The following applies: CRE-bla HEK293T viability, CellTiter-Glo luminescence, 5 h; series mostly up to 92.4 µM. In a few lines:
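Cytotoxicity counter screen multiplexed with the CRE-bla antagonist read: HEK293T cells in DMEM with dialyzed FBS and 25 mM HEPES were treated 3 hrs under 0.25 uM final NKH477, then viability measured by CellTiter-Glo luminescence.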
A general note: In qHTS, concentration-response curves come from the screen itself.
As to `O=C(O)c1cccnc1Nc1cccc(C(F)(F)F)c1`, the Potency entry was “inactive”.

As for `CCC(=O)OCCc1ccccc1`, the Potency result was “inactive”.

As for `CC(COCC(C)OC(=O)c1ccccc1)OC(=O)c1ccccc1` (configuration not stated), the Potency entry was “inactive”.

With `Cn1c(N)c(N=O)c(=O)n(C)c1=O`, the Potency result is “inactive”.

`CCN(CC)C(=O)N(CC)CC`: the Potency entry was “inactive”.

As to `Cc1ccc2ccc3cccc4ccc1c2c34`, the Potency entry is “inactive”.

On to `NC(=O)NNc1ccccc1`, for which the Potency result was “inactive”.

On to `CCCCCCCC(=O)OCC(COC(=O)CCCCCCC)OC(=O)CCCCCCC`, for which the Potency entry was “inactive”.

In the case of `CC1=C(CC(=O)O)c2cc(F)ccc2/C1=C\c1ccc(S(C)=O)cc1` (configuration not stated), the Potency entry is “inactive”.

With `Cc1ccc(C(=O)Nc2ccc(S(=O)(=O)O)c3cc(S(=O)(=O)O)cc(S(=O)(=O)O)c23)cc1NC(=O)c1cccc(NC(=O)Nc2cccc(C(=O)Nc3cc(C(=O)Nc4ccc(S(=O)(=O)O)c5cc(S(=O)(=O)O)cc(S(=O)(=O)O)c45)ccc3C)c2)c1`, the Potency entry is “inactive”.

For `CCOc1ccc2c(c1)C(C)=CC(C)(C)N2`, the Potency result is “inactive”.

For `OCc1c[nH]c2ccccc12`, the Potency result was “inactive”.

For `C/C=C1/CC2C=CC1C2` (configuration not stated), the Potency entry was “inactive”.

Take `CNCc1ccc(NC(=O)c2c[nH]c3c2C(=O)CCC3)cc1`: the Potency result was “inactive”.

Turning to `OC1(c2ccc(Cl)c(C(F)(F)F)c2)CCN(CCCC(c2ccc(F)cc2)c2ccc(F)cc2)CC1`, the Potency was 29.8 µM (active).

Regarding `CC(C)CCCC(C)CCO` (configuration not stated), the Potency result is “inactive”.

With `Cc1c(I)c(=O)n(-c2ccccc2)n1C`, the Potency entry was “inactive”.
